# About 83,000 compounds went through this panel and 20% of them were active in at least one assay; those are over-represented in the sample as a whole.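 Compound tested at a single concentration for 48 hours in 96-well plates; a percent growth value below 10 was scored as active.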 Unmarked numbers belong to inactive results. Active and inactive are the calls of the source.
# System: HL-60(TB) leukemia
# Assay: NCI-60 one-dose screen, 48 h (100 = growth as untreated, 0 = no growth, -100 = all killed)
# Settings: 10 µM unless noted
row,Structure (SMILES),growth
1,COc1cc2c(c(OC)c1OC)-c1ccc(NN(C(=O)c3ccccc3)C(=O)c3ccccc3)c(=O)cc1[C@@H](NC(C)=O)CC2 (tested in a mixture with another compound),-1.35% (active)
2,O=C1Nc2ccc(Cl)cc2/C1=N/N=C(c1ccccc1)c1ccccc1,91.4%
3,CCCC(=O)Nc1ccccc1C(=O)O,94.1%
4,COc1cc(-c2cc(-c3ccc(C)cc3)nc3nc(N)[nH]c(=O)c23)ccc1Oc1ccnc2cc(Cl)ccc12,56.2%
5,CN1C(=O)/C(=C/c2ccc(C(=O)Nc3ncc(Cc4ccccc4Cl)s3)cc2)SC1=S,73.1%
6,CCCS(=O)(=O)Nc1ccc(F)c(C(=O)c2c[nH]c3ncc(-c4ccc(OCCCC5CCCCN5)nc4)cc23)c1F (centres undefined),97.4%
7,CCCCc1ccc2nc(NC(=O)OC)[nH]c2c1,-65.6% (active)
8,N#Cc1c(-c2ccccc2)nc2c(c(-c3ccccc3)nn2-c2ccccc2)c1-c1ccc(N2CCCCC2)cc1,95.8%
9,CC(CN(C)C)Oc1ccc(OC(C)CN(C)C)c2c1C(=O)c1ccccc1C2=O (centres undefined),39.2%
10,CC(=O)OC[C@H]1O[C@H](OC(C)=O)[C@H](NC(=O)/C=C/CCl)[C@@H](OC(C)=O)[C@@H]1OC(C)=O,96.4%
11,O=C(C(=O)c1ccc2c(c1)OCO2)c1ccc2c(c1)OCO2,62.3%
12,COc1ccc(C(=O)c2cc3c(N)c(C(=O)Nc4cccc(Cl)c4)sc3nc2C)cc1,-45.3% (active)
13,CCOC(=O)Cc1cnc(N/N=C(\C)c2cc3ccccc3o2)s1,65.2%
14,CN1CCN(C(=O)[C@]23CCC(C)(C)C[C@H]2C2=CC[C@@H]4[C@@]5(C)C/C(=C/c6ccncc6)C(=O)C(C)(C)[C@@H]5CC[C@@]4(C)[C@]2(C)CC3)CC1,-41.7% (active)
15,C=C(C)C1CCC2(C(=O)O)CCC3(C)C(CCC4C5(C)CCC(OC(=O)NCc6ccccc6)C(C)(C)C5CCC43C)C12 (centres undefined),23%
16,CC1(C)CC(OCCCC[P+](c2ccccc2)(c2ccccc2)c2ccccc2)CC(C)(C)N1O,-37.4% (active)
17,COc1ccc(/C=C/C(c2cc(OC)c(OC)c(OC)c2)n2cncn2)cc1 (centres undefined),-17.9% (active)
18,CCN(CCNc1ccc(C)c2sc3cc(Cl)ccc3c(=O)c12)CC(C)O (centres undefined),9.78% (active)
19,Fc1ccc(-c2ccnc3nc(-c4ccncc4)nn23)cc1,96.5%
20,O=C(COc1ccc(/C=C2\Oc3ccccc3C2=O)cc1)c1ccc(Cl)cc1,94.5%

row,Structure (SMILES),growth
1,c1ccc(C2CCCCC2)c(OCCCCCN2CCNCC2)c1,28.2%
2,CCCCc1n(Cc2ccc3ccccc3n2)cc[n+]1Cc1ccc2ccccc2c1,-46.1% (active)
3,CC1(C)CC[C@]2(C(=O)N3CCOCC3)CC[C@]3(C)C(=CC[C@@H]4[C@@]5(C)C/C(=C/c6ccncc6)C(=O)C(C)(C)[C@@H]5CC[C@]43C)[C@@H]2C1,-37.6% (active)
4,COc1ccc(-c2nc3sccn3c2/C=C/C(=O)c2cc(OC)c(OC)c(OC)c2)cc1OC,6.14% (active)
5,CC(=O)Nc1ccc(C(=O)CCl)cc1,-19.4% (active)
6,CC(=S)NC(=O)C(=O)/C=C1/NC(=O)C(=O)S1,104%
7,O=C1NC(=O)/C(=C\c2ccncc2)N1,119%
8,C1=C(c2ccccc2)c2ccccc2C1,95.1%
9,O=C(Nc1cc(=O)[nH]c(=O)[nH]1)C(Cl)Cl,99.4%
10,Nc1ccc2c(c1Br)Cc1ccccc1-2,56.3%
11,CC(=O)O[C@]1(C)C[C@H](O)[C@]2(O)C=CO[C@H](O[C@@H]3O[C@H](CO)[C@@H](O)[C@H](O)[C@H]3O)[C@@H]21,92.5%
12,COc1ccc(/C=C(/C(=O)N2CCN(c3ccc(C)cc3)CC2)c2cc(OC)c(OC)c(OC)c2)cc1N,-24.2% (active)
13,CC/C(=N\N=C(/CC)c1ccc(Br)cc1)c1ccc(Br)cc1,124%
14,COc1cc(/C=C/C(=O)c2c(-c3ccc(F)cc3)nc3sc(C)nn23)cc(OC)c1OC,12%
15,NC1=CC(=O)c2ccccc2C1=O,81.6%
16,COc1ccc2c(c1)c(-c1nc(-c3c[nH]c4ncccc34)cs1)cn2CCO,58%
17,CCCCCCC(C)c1ccccc1O (centres undefined) (tested in a mixture with another compound),113%
18,COc1ccc(CNc2c3ccccc3nc3ccccc23)c(OC)c1,36.9%
19,CCOC(=O)c1cnc2ccc(Br)cc2c1Nc1cccc(S(=O)(=O)NC)c1,119%

# — PubChem BioAssay (NCI)
